Reference: PMC8384837, “Expanding the binding specificity for RNA recognition by a PUF domain”

Columns and labels:
Test in all cases: yeast three-hybrid, YBZ-1, SC-Leu-His + 0.5 mM 3-AT, 4 days
Settings in all cases: tags: N-Gal4 AD-HA kept; label: inside an RPR1-promoter hybrid RNA with tandem MS2 sites; ssRNA
PUM1 PUF domain R3-QPS = PUM1 PUF domain R3-QPS (Homo sapiens, UniProt Q14671 828-1176, C935Q;R936P;Q939S)
Procedure, shortened: (§1)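 The interaction score is the log change in variant frequency from input to selection. Scores were computed in log2 with a pseudocount of 1 for absent variants, using Illumina sequencing of PCR-amplified repeat regions. The input came from four days on SC-Leu and the selection from four days on SC-Leu-His + 0.5 mM 3-AT. The cells were strain YBZ-1 (LexA–MS2 coat fusion, HIS3 reporter) co-expressing Pumilio-1 PUF domain libraries and matching RNA elements from a centromeric plasmid.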

PUM1 PUF domain R1-RRS = PUM1 PUF domain R1-RRS (Homo sapiens, UniProt Q14671 828-1176, S863R;Q867S)
Procedure, shortened: as §1

PUM1 PUF domain R1-KSL = PUM1 PUF domain R1-KSL (Homo sapiens, UniProt Q14671 828-1176, S863K;R864S;Q867L)
Procedure, shortened: as §1

PUM1 PUF domain R4-GNV = PUM1 PUF domain R4-GNV (Homo sapiens, UniProt Q14671 828-1176, N971G;H972N;Q975V)
Procedure, shortened: as §1

PUM1 PUF domain R4-CMV = PUM1 PUF domain R4-CMV (Homo sapiens, UniProt Q14671 828-1176, N971C;H972M;Q975V)
Procedure, shortened: as §1

PUM1 PUF domain R4-QGG = PUM1 PUF domain R4-QGG (Homo sapiens, UniProt Q14671 828-1176, N971Q;H972G;Q975G)
Procedure, shortened: as §1

PUM1 PUF domain R8-RRN = PUM1 PUF domain R8-RRN (Homo sapiens, UniProt Q14671 828-1176, N1122R;Y1123R;Q1126N)
Procedure, shortened: as §1

PUM1 PUF domain R5-VHL = PUM1 PUF domain R5-VHL (Homo sapiens, UniProt Q14671 828-1176, C1007V;R1008H;Q1011L)
Procedure, shortened: as §1

PUM1 PUF domain R5-GFM = PUM1 PUF domain R5-GFM (Homo sapiens, UniProt Q14671 828-1176, C1007G;R1008F;Q1011M)
Procedure, shortened: as §1

PUM1 PUF domain R3-FRW = PUM1 PUF domain R3-FRW (Homo sapiens, UniProt Q14671 828-1176, C935F;Q939W)
Procedure, shortened: as §1

PUM1 PUF domain R1-RRS, sequence (Q14671 828-1176 S863R/Q867S): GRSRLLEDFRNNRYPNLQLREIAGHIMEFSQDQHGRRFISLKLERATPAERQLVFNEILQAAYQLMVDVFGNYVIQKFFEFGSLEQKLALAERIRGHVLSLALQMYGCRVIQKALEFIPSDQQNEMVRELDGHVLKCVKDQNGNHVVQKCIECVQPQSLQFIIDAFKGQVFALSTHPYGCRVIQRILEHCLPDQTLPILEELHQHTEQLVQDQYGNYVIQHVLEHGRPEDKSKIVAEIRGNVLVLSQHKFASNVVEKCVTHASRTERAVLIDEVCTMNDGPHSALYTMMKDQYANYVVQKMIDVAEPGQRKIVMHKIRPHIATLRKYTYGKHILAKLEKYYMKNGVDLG
PUM1 PUF domain R4-CMV, sequence (Q14671 828-1176 N971C/H972M/Q975V): as the sequence (Q14671 828-1176 S863R/Q867S) above, with R36S, S40Q, N144C, H145M, Q148V counted along it
PUM1 PUF domain R4-QGG, sequence (Q14671 828-1176 N971Q/H972G/Q975G): as the sequence (Q14671 828-1176 S863R/Q867S) above, with R36S, S40Q, N144Q, H145G, Q148G counted along it
PUM1 PUF domain R4-GNV, sequence (Q14671 828-1176 N971G/H972N/Q975V): as the sequence (Q14671 828-1176 S863R/Q867S) above, with R36S, S40Q, N144G, H145N, Q148V counted along it
PUM1 PUF domain R5-GFM, sequence (Q14671 828-1176 C1007G/R1008F/Q1011M): as the sequence (Q14671 828-1176 S863R/Q867S) above, with R36S, S40Q, C180G, R181F, Q184M counted along it
PUM1 PUF domain R1-KSL, sequence (Q14671 828-1176 S863K/R864S/Q867L): as the sequence (Q14671 828-1176 S863R/Q867S) above, with R36K, R37S, S40L counted along it
PUM1 PUF domain R8-RRN, sequence (Q14671 828-1176 N1122R/Y1123R/Q1126N): as the sequence (Q14671 828-1176 S863R/Q867S) above, with R36S, S40Q, N295R, Y296R, Q299N counted along it
PUM1 PUF domain R3-FRW, sequence (Q14671 828-1176 C935F/Q939W): as the sequence (Q14671 828-1176 S863R/Q867S) above, with R36S, S40Q, C108F, Q112W counted along it
PUM1 PUF domain R5-VHL, sequence (Q14671 828-1176 C1007V/R1008H/Q1011L): as the sequence (Q14671 828-1176 S863R/Q867S) above, with R36S, S40Q, C180V, R181H, Q184L counted along it
PUM1 PUF domain R3-QPS, sequence (Q14671 828-1176 C935Q/R936P/Q939S): as the sequence (Q14671 828-1176 S863R/Q867S) above, with R36S, S40Q, C108Q, R109P, Q112S counted along it

With “GGCUAGAACUAGUGGAUCCCCCGGCGCCCGGCGGCUCGAGCCCGGGUAAGUGUAAUUAGUCUGCAUGCCGCCGGGCGCCAUGCCUGCAGGUCGACUCUAGAAAACAUG” the binding signal (PUM1 PUF domain R3-QPS) was 3.41 log2 enrichment (interaction score).

In the case of “GGCUAGAACUAGUGGAUCCCCCGGCGCCCGGCGGCUCGAGCCCGGGUAAGUGUAAAUCGUCUGCAUGCCGCCGGGCGCCAUGCCUGCAGGUCGACUCUAGAAAACAUG”, the binding signal (PUM1 PUF domain R1-RRS) is reported as 5.02 log2 enrichment (interaction score) and the binding signal (PUM1 PUF domain R1-KSL) is reported as 2.8 log2 enrichment (interaction score).

With “GGCUAGAACUAGUGGAUCCCCCGGCGCCCGGCGGCUCGAGCCCGGGUAAGUGUAUAUAGUCUGCAUGCCGCCGGGCGCCAUGCCUGCAGGUCGACUCUAGAAAACAUG” the binding signal (PUM1 PUF domain R4-GNV) was 2.92 log2 enrichment (interaction score), the binding signal (PUM1 PUF domain R4-CMV) was 3.68 log2 enrichment (interaction score) and the binding signal (PUM1 PUF domain R4-QGG) was 2.98 log2 enrichment (interaction score).

With “GGCUAGAACUAGUGGAUCCCCCGGCGCCCGGCGGCUCGAGCCCGGGUAAGUGUACAUAGUCUGCAUGCCGCCGGGCGCCAUGCCUGCAGGUCGACUCUAGAAAACAUG” the binding signal (PUM1 PUF domain R4-GNV) was 1.41 log2 enrichment (interaction score), the binding signal (PUM1 PUF domain R4-CMV) was 1.08 log2 enrichment (interaction score) and the binding signal (PUM1 PUF domain R4-QGG) was 1.65 log2 enrichment (interaction score).

“GGCUAGAACUAGUGGAUCCCCCGGCGCCCGGCGGCUCGAGCCCGGGUAAGUGUAAAUAGUCUGCAUGCCGCCGGGCGCCAUGCCUGCAGGUCGACUCUAGAAAACAUG” was tested, and the binding signal (PUM1 PUF domain R8-RRN) was 2.81 log2 enrichment (interaction score), the binding signal (PUM1 PUF domain R4-CMV) was 2.52 log2 enrichment (interaction score) and the binding signal (PUM1 PUF domain R5-VHL) was 2.67 log2 enrichment (interaction score). The binding signal (PUM1 PUF domain R5-GFM) was 2.5 log2 enrichment (interaction score).

For “GGCUAGAACUAGUGGAUCCCCCGGCGCCCGGCGGCUCGAGCCCGGGUAAGUGUGAAUAGUCUGCAUGCCGCCGGGCGCCAUGCCUGCAGGUCGACUCUAGAAAACAUG”, the binding signal (PUM1 PUF domain R5-GFM) was 2.5 log2 enrichment (interaction score).

With “GGCUAGAACUAGUGGAUCCCCCGGCGCCCGGCGGCUCGAGCCCGGGUAAGUGUAAGUAGUCUGCAUGCCGCCGGGCGCCAUGCCUGCAGGUCGACUCUAGAAAACAUG” the binding signal (PUM1 PUF domain R3-FRW) was 4.16 log2 enrichment (interaction score).

“GGCUAGAACUAGUGGAUCCCCCGGCGCCCGGCGGCUCGAGCCCGGGUAAGUGUAAAUUGUCUGCAUGCCGCCGGGCGCCAUGCCUGCAGGUCGACUCUAGAAAACAUG” was tested, and the binding signal (PUM1 PUF domain R1-RRS) was 3.16 log2 enrichment (interaction score).

In the case of “GGCUAGAACUAGUGGAUCCCCCGGCGCCCGGCGGCUCGAGCCCGGGUAAGUGUAAAUGGUCUGCAUGCCGCCGGGCGCCAUGCCUGCAGGUCGACUCUAGAAAACAUG”, the binding signal (PUM1 PUF domain R1-RRS) is reported as 2.51 log2 enrichment (interaction score).
